Compounds with a hit are over-represented: about 2.7% of the library has one in this group of screens.
KKLEB cytotox: CF airway cell cytotoxicity counter-screen. KKLEB CF airway cells viability, ATPlite luminescence, overnight; active compounds read low; cells stimulated with P. aeruginosa culture filtrate. activity change (cytotoxicity), % at 5 µM. actives 0.36% (n = 360,000). AID 602141;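 active = corrected activity change at or below -50% at 5 µM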
MITF TRPM1 inh: inhibitors of MITF-driven TRPM1 promoter in melanoma cells; SK-MEL-5 TRPM1 promoter luciferase, 24 h; inhibition, % at 12.5 µM; AID 488899; actives 0.83% (n = 330,000);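 active = mean inhibition across replicates of 60% or more, whatever share of single replicates reaches that level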
Shn3 inh set2: Schnurri-3 reporter inhibition in Clone20 osteoblasts | Clone20 osteoblast Shn3 3'UTR firefly luciferase, 24 h | inhibition, % at 12.5 µM | actives 0.52% (n = 360,000);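 active = mean inhibition of at least 75% with every replicate also reaching 75%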
CF NFkB block: cystic fibrosis NF-kB activation inhibition | inhibition, % at 5 µM | AID 588850 | actives 0.86% (n = 360,000) | KKLEB NF-kB-GFP reporter, PAF-induced, GFP fluorescence overnight;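 active = at least 50% inhibition at 5 µM, scaled per plate between neutral and stimulator controls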;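 also: PAF is a Pseudomonas aeruginosa culture filtrate used as stimulus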
HIF-2a block: blocks HIF-2a reporter activity; 786-0 RCC cells HIF-2a reporter, luciferase luminescence, overnight; inhibition, % at 18.8 µM; actives 0.72% (n = 360,000); AID 624352;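 active = inhibition of the luminescence signal of 40% or more relative to plate controls, in a single-dose primary screen at 18.75 µM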
Peg3 prom inh-1: reduces Peg3 promoter-driven luciferase expression in HeLa. AID 588405. HeLa PEG-Prom luciferase reporter, luminescence, overnight. actives 1.7% (n = 360,000). inhibition, % at 20 µM;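 active = inhibition of at least 50% at 20 µM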
Peg3 prom inh-2: confirmation of Peg3 promoter inhibitors; shares compounds with Peg3 prom inh-1; HeLa PEG-Prom luciferase reporter, luminescence, overnight; inhibition, % at 20 µM; actives 84% (n = 1,300);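 active = at 20 µM dose, 40% or more inhibition averaged across four replicates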
A number is an active result; - = inactive; . = no result given.

SMILES	KKLEB cytotox	MITF TRPM1 inh	Shn3 inh set2	CF NFkB block	HIF-2a block	Peg3 prom inh-1	others
CCN(CC)c1ccc(/C=C/[N+](=O)[O-])cc1	-	-	-	-	-	-
Cc1cc(C)c(S(=O)(=O)N2Cc3ccccc3-n3nncc3C2)c(C)c1	-	.	-	-	-	-
CCN1C(=O)/C(=C/c2ccc(N(CC)CC)cc2OC)C(=O)NC1=S	-	-	-	-	-	90
c1ccc(CN2COC3CCCCCC32)cc1 (configuration not stated)	-	.	-	-	-	-
CCCCC1(CCCC)C(=O)NC(=Nc2cccc(C)c2)NC1=O	-	-	-	-	-	-
CCOC(=O)c1cccc(C2=C(CNC(=O)c3ccc([N+](=O)[O-])cc3)[C@H]3CC[C@@H](C2)N3Cc2ccccc2)c1	-	.	-	-	-	-
C[C@H]1CN([C@@H](C)CO)C(=O)CCCn2nncc2CO[C@H]1CN(C)C(=O)Oc1ccc2ccccc2c1	-	.	-	-	-	-
O=C1NCN(c2ccccc2)C12CCN(C(c1ccccc1OC(F)(F)F)c1nnnn1-c1ccc3c(c1)OCCO3)CC2 (configuration not stated)	-	.	-	-	-	-
Cc1ccc(S(=O)(=O)N2Cc3cc(-c4ccccc4)ccc3-n3nncc3C2)cc1	-	.	-	-	-	-
S=C(NCCc1ccccc1)N1Cc2ccc(Br)cc2-n2nncc2C1	-	.	-	-	-	51
CCOc1ccc(-c2cc(C)[n+](CCO)c(-c3ccc(OCC)cc3)c2)cc1	-	63	-	-	-	-
COc1cccc(C(c2nnnn2Cc2ccccc2)N2CCC3(CC2)C(=O)NCN3c2ccccc2)c1OC (configuration not stated)	-	.	-	-	-	-
CCOC(=O)Cn1cc([N+](=O)[O-])nc1[N+](=O)[O-]	-	65	-	-	-	-
CC(=O)OC(C)(C)/C=C/C(=O)[C@](C)(O)[C@H]1[C@H](O)C[C@@]2(C)[C@@H]3CC=C4[C@H](C[C@H](O)C(=O)C4(C)C)[C@]3(C)C(=O)C[C@]12C	-85.9	88.3	97.5	84.3	79.1	102.6
Cc1ccc(S(=O)(=O)NP(=O)(Oc2ccccc2)Oc2ccccc2)cc1	-	-	-	-	-	-
C[C@@H]1COc2cccc(N3CCN(C)CC3)c2S(=O)(=O)N1	.	.	.	.	-	.
NC(Cc1ccc(F)cc1)c1csc(Nc2ccccn2)n1 (configuration not stated)	-	.	-	-	-	-
COc1ccc(CN2C(=O)NC(=O)/C(=C\c3ccco3)C2=O)cc1	-	-	-	-	42.0	-
CCCc1nc2ccc(Br)cc2c(=O)n1-c1ccc([N+](=O)[O-])c(C(F)(F)F)c1	-	-	92.8	-	-	55.1
CCOc1ccc(-c2cc(C)[n+](CCc3ccc(OC)c(OC)c3)c(-c3ccc(OCC)cc3)c2)cc1	-	97	-	-	-	59
CCn1c(O)c(C=Nc2ccc(N3CCOCC3)c(Br)c2)c(=O)n(CC)c1=S	-	-	-	-	-	-
O=C1c2ccccc2-n2nnc(-c3ccccc3)c2C2c3cc(Br)ccc3CCN12 (configuration not stated)	-	.	-	-	-	-
Cc1ccc(C)c(NP(=O)(Oc2ccccc2)Oc2ccccc2)c1	-67.4	-	-	97.0	-	63.0	Peg3 prom inh-2=66.8
C[C@H]1CN([C@@H](C)CO)C(=O)CCCn2nncc2CO[C@@H]1CN(C)C(=O)Oc1ccccc1	-	.	-	-	-	-
C[n+]1c(-c2ccccc2)cc(-c2ccc(O)cc2)cc1-c1ccccc1	-	-	-	-	-	-
SMILES	KKLEB cytotox	MITF TRPM1 inh	Shn3 inh set2	CF NFkB block	HIF-2a block	Peg3 prom inh-1	others
CN(CCc1ccccc1)Cc1c[nH]c2ccccc12	-	-	-	-	-	69
COc1cc(C(=O)Nc2ccc(Br)cc2C(=O)c2ccccc2Cl)cc(OC)c1OC	-50	-	-	-	-	-
CCOC(=O)[C@]12Cc3cc(C)ccc3[C@H]1N(CCC(=O)OC)C(=O)c1cc(OC)ccc12	.	.	.	.	-	.
COc1cc2c(cc1OC)-c1c3c(cc4c1[C@@H](C2)N(C)CC4)OCO3	-	-	-	-	-	61
Cc1cccc(C(O)(C(=O)O)c2ccccc2)c1 (configuration not stated)	-	-	-	-	-	99.8
COc1ccc(-n2nnnc2C(c2ccccc2OC(F)(F)F)N2CCC(n3c(=O)[nH]c4ccccc43)CC2)cc1 (configuration not stated)	-	.	-	-	-	85
O=C(c1ccc(Cl)cc1)C1CCCN(Cc2cccc3ncccc23)C1 (configuration not stated)	-	-	85.5	-	-	-
CCn1nc(/C=C/c2ccccc2)nc2c(=O)n(C)c(=O)nc1-2	-	104	98	76	-	94
CCOP(=O)(OCC)OCC	-	-	-	-	-	-
CCOC(=O)[C@]12Cc3cc(C)ccc3[C@H]1N(Cc1ccccc1)C(=O)c1cc(F)c(F)cc12	.	.	.	.	-	.
CCOc1c(Cl)cc(CNCCc2c[nH]c3ccccc23)cc1OC	-	-	.	-	-	60
COC(COC(N)=O)C1=C(N2CC2)C(=O)C(C)=C(N2CC2)C1=O (configuration not stated)	-	-	-	88.6	-	97.9	Peg3 prom inh-2=97.2
CC(=O)OC1CC(OC2C(O)CC(OC3C(O)CC(OC4CCC5(C)C(CCC6C5CCC5(C)C(C7=CC(=O)OC7)CCC65O)C4)OC3C)OC2C)OC(C)C1OC1OC(CO)C(O)C(O)C1O (configuration not stated)	-58	80	-	82	82	107
COc1cc(OC)cc(C(=O)Nc2ccc(Br)cc2C(=O)c2ccccc2)c1	-	-	-	-	-	-
Cc1ccc(-c2cc(-c3ccccc3)cc(-c3ccccc3)[n+]2-c2ccccc2C(=O)O)cc1	-	-	-	-	-	-
O=[N+]([O-])c1cc(F)c(N2CCCCCC2)cc1N1CCNCC1	-	-	-	-	-	98.8	Peg3 prom inh-2=97.3
C/C=C1\NC(=O)[C@H](C)NC(=O)[C@@H](NC(=O)[C@H](Cc2ccc(O)cc2)NC(=O)[C@@H](NC(=O)/C(C)=C/C)C(C)C)[C@@H](C)OC(=O)[C@H](CCCc2ccc(O)cc2)NC(=O)[C@@H](CCC(=O)O)NC1=O	-	.	-	-	-	-
CCOC(=O)C1C(=O)NC2(C)CC1c1cc(OC)ccc1O2 (configuration not stated)	-	-	89.4	-	-	-
O=C1NCN(c2ccccc2)C12CCN(C(c1ccccc1OC(F)(F)F)c1nnnn1C1CCCC1)CC2 (configuration not stated)	-	.	-	-	-	-

Source: PubChem
